Measurements as given in PubChem BioAssay (NCI).
The panel holds about 79,000 compounds, 15% with a hit somewhere; the sample as a whole holds those more often. The source made the active and inactive calls. No stated cut-off is given here; in the data, active means growth inhibition above about 70%; inactive means the rest.

Tests used:
[1] = NCI Yeast Anticancer Drug Screen. Data for the rad52 strain (AID 147);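 further: 0% = growth of vehicle-treated control cultures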; details: S. cerevisiae rad52 mutant growth inhibition, active compounds read high
In short: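 Growth of repair-deficient yeast cells was compared between compound-treated and vehicle-treated cultures to give percent inhibition.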

[2] = NCI Yeast Anticancer Drug Screen. Data for the mgt1 strain (AID 153); details: S. cerevisiae mgt1 mutant growth inhibition, active compounds read high
In short: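 Compounds were applied to mgt1 mutant yeast, and growth was then compared against vehicle-treated control cultures to give percent inhibition.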

[3] = NCI Yeast Anticancer Drug Screen. Data for the rad50 strain (AID 155);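 further: 0% = growth of vehicle-only cultures of the same strain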; details: S. cerevisiae rad50 strain growth inhibition, active compounds read high
In short: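 Readout: growth inhibition relative to vehicle-treated cultures. Compound exposure was carried out in a genetically defined yeast strain deficient in DNA damage repair.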

[4] = NCI Yeast Anticancer Drug Screen. Data for the mec2-1 strain (AID 157); details: S. cerevisiae mec2-1 strain, active compounds read high
In short: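 Compounds were applied to mec2-1 yeast cells. Their growth was then compared with that of vehicle-treated cultures to give growth inhibition.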

[5] = NCI Yeast Anticancer Drug Screen. Data for the rad14 strain (AID 159);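 further: 0% = growth of vehicle-treated control cultures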; details: S. cerevisiae rad14 strain growth inhibition, active compounds read high
In short: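 Growth inhibition vs vehicle controls; genetically altered yeast strain (DNA damage repair defect) treated with test compounds.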

[6] = NCI Yeast Anticancer Drug Screen. Data for the sgs1 mgt1 strain (AID 161);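 further: 0% = growth of cultures given vehicle only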; details: S. cerevisiae sgs1 mgt1 strain, active compounds read high
In short: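 Compounds are added to genetically altered yeast, and growth is compared with cultures given vehicle alone to give percent inhibition.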

[7] = NCI Yeast Anticancer Drug Screen. Data for the CLN2oe strain (AID 163);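 further: 0% = growth of vehicle-only control cultures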; details: S. cerevisiae CLN2oe strain, active compounds read high
In short: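 Cells of an engineered yeast line with disturbed cell-cycle regulation are treated with compound. Inhibition of growth is then calculated relative to the vehicle-treated reference.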

[8] = NCI Yeast Anticancer Drug Screen. Data for the cln2 rad14 strain (AID 165);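 further: 0% = growth equal to vehicle treated cultures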; details: S. cerevisiae cln2 rad14 strain, active compounds read high
In short: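 Strain: cln2 rad14 yeast, altered in cell cycle control and DNA damage repair. Read-out: growth inhibition vs vehicle.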

[9] = NCI Yeast Anticancer Drug Screen. Data for the bub3 strain (AID 167); details: S. cerevisiae bub3 mutant strain, active compounds read high
In short: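 Readout: yeast growth inhibition, expressed relative to vehicle-only wells. The test organism is a mutant strain from a panel with lesions in DNA repair or checkpoint genes.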

[10] = NCI Yeast Anticancer Drug Screen. Data for the wt2 strain (AID 169);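 further: 0% = growth of vehicle-treated yeast cultures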; details: S. cerevisiae wt2 strain growth inhibition, active compounds read high
In short: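 Growth of compound-treated yeast is measured and expressed as inhibition relative to vehicle-only controls.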

[11] = NCI Yeast Anticancer Drug Screen. Data for the mlh1 strain (AID 171);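 further: 0% = growth of vehicle-treated control cultures of the same strain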; details: S. cerevisiae mlh1 strain growth inhibition, active compounds read high
In short: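 Test agents were incubated with yeast bearing a defined DNA damage repair or cell cycle control alteration; values are growth inhibition normalised to vehicle-treated cultures.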

[12] = NCI Yeast Anticancer Drug Screen. Data for the sgs1 strain (AID 173);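 further: 0% = growth of vehicle-only control cultures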; details: S. cerevisiae sgs1 mutant, active compounds read high
In short: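 Strain with an altered DNA repair or cell cycle pathway exposed to compound. Growth then measured. Value = inhibition versus vehicle control.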

[13] = NCI Yeast Anticancer Drug Screen. Data for the mlh1 rad18 strain (AID 175); details: S. cerevisiae mlh1 rad18 strain growth inhibition, active compounds read high
In short: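 A repair-deficient yeast strain is exposed to test compound, and growth is scored relative to vehicle-treated controls.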

[14] = NCI Yeast Anticancer Drug Screen. Data for the rad18 strain (AID 177); details: S. cerevisiae rad18 mutant growth inhibition, active compounds read high
In short: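 DNA-repair-defective yeast; compound treatment; growth inhibition scored against vehicle.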

[15] = NCI Yeast Anticancer Drug Screen. Data for the rad50EPP+ strain (AID 151);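 further: 0% = growth of vehicle-treated control cultures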; details: S. cerevisiae rad50 mutant strain, active compounds read high
In short: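 Measured: growth inhibition of rad50EPP+ yeast. Reference: vehicle-treated controls. Screen uses strains with defined genetic alterations in DNA damage repair or cell cycle control.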

[16] = at 5.0 µM (retest, dose inferred, filed as 0.5)
[17] = at 50.0 µM (retest, dose inferred, filed as 5.0)

Measured: growth inhibition

c1ccc2nc3c(nc2c1)sc1ccccc13
active: [1]; at 3.7 µM 74% | [1]; at 11.0 µM 95% | [1]; at 33.0 µM 94% | [1]; at 100.0 µM 86% | [3]; at 3.7 µM 75% | [3]; at 11.0 µM 92% | [3]; at 33.0 µM 91% | [3]; [17] 78% | [3]; at 50.0 µM 92.8% | [3]; at 100.0 µM 82%
inactive: [1]; at 1.2 µM 13% | [2]; at 1.2 µM 2% | [2]; at 3.7 µM 2% | [2]; at 11.0 µM 10% | [2]; at 33.0 µM 20% | [2]; at 100.0 µM 18% | [3]; at 1.2 µM 13% | [3]; [16] 54% | [4]; at 1.2 µM 4% | [4]; at 3.7 µM 5% | [4]; [16] -32% | [4]; at 11.0 µM 41% | [4]; at 33.0 µM 42% | [4]; [17] 8% | [4]; at 50.0 µM 31.9% | [4]; at 100.0 µM 36% | [5]; at 1.2 µM 4% | [5]; at 3.7 µM 21% | [5]; at 11.0 µM 35% | [5]; at 33.0 µM 39% | [5]; at 100.0 µM 35% | [6]; [16] -52% | [6]; [17] -5% | [6]; at 50.0 µM 11.2% | [7]; at 1.2 µM -2% | [7]; at 3.7 µM 6% | [7]; at 11.0 µM 28% | [7]; at 33.0 µM 37% | [7]; at 100.0 µM 34% | [8]; [16] -29% | [8]; [17] 15% | [8]; at 50.0 µM 36% | [9]; at 1.2 µM 0% | [9]; at 3.7 µM 11% | [9]; [16] -40% | [9]; at 11.0 µM 41% | [9]; at 33.0 µM 47% | [9]; [17] 12% | [9]; at 50.0 µM 32.8% | [9]; at 100.0 µM 41% | [10]; at 1.2 µM -2% | [10]; at 3.7 µM 1% | [10]; at 11.0 µM 6% | [10]; at 33.0 µM 13% | [10]; at 100.0 µM 9% | [11]; at 1.2 µM 4% | [11]; at 3.7 µM 3% | [11]; at 11.0 µM 19% | [11]; at 33.0 µM 28% | [11]; at 100.0 µM 23% | [12]; at 1.2 µM -2% | [12]; at 3.7 µM 20% | [12]; at 11.0 µM 43% | [12]; at 33.0 µM 51% | [12]; at 100.0 µM 37% | [13]; [16] -71% | [13]; [17] 14% | [13]; at 50.0 µM 61.9% | [14]; at 1.2 µM 4% | [14]; at 3.7 µM 21% | [14]; at 11.0 µM 45% | [14]; at 33.0 µM 52% | [14]; at 100.0 µM 47%

O=[N+]([O-])c1cn[n+]([O-])c2ccccc12
active: [1]; at 11.0 µM 90% | [1]; at 33.0 µM 97% | [1]; at 100.0 µM 99% | [15]; at 3.7 µM 90% | [15]; at 11.0 µM 96% | [15]; at 33.0 µM 99% | [15]; at 100.0 µM 100% | [3]; at 11.0 µM 85% | [3]; at 33.0 µM 97% | [3]; [17] 97% | [3]; at 50.0 µM 89.3% | [3]; at 100.0 µM 99% | [4]; at 33.0 µM 97% | [4]; [17] 99% | [4]; at 50.0 µM 91.8% | [4]; at 100.0 µM 99% | [5]; at 11.0 µM 91% | [5]; at 33.0 µM 99% | [5]; at 100.0 µM 99% | [6]; [17] 99% | [6]; at 50.0 µM 90.3% | [7]; at 33.0 µM 84% | [7]; at 100.0 µM 99% | [8]; [17] 98% | [8]; at 50.0 µM 92% | [9]; at 33.0 µM 99% | [9]; [17] 99% | [9]; at 50.0 µM 89.5% | [9]; at 100.0 µM 99% | [10]; at 11.0 µM 75% | [10]; at 33.0 µM 100% | [10]; at 100.0 µM 99% | [11]; at 33.0 µM 95% | [11]; at 100.0 µM 99% | [12]; at 3.7 µM 71% | [12]; at 11.0 µM 84% | [12]; at 33.0 µM 98% | [12]; at 100.0 µM 98% | [13]; [17] 97% | [13]; at 50.0 µM 92% | [14]; at 1.2 µM 92% | [14]; at 3.7 µM 93% | [14]; at 11.0 µM 95% | [14]; at 33.0 µM 98% | [14]; at 100.0 µM 99%
inactive: [1]; at 1.2 µM 33% | [1]; at 3.7 µM 59% | [15]; at 1.2 µM 61% | [3]; at 1.2 µM 14% | [3]; at 3.7 µM 58% | [3]; [16] 25% | [4]; at 1.2 µM 17% | [4]; at 3.7 µM 10% | [4]; [16] -31% | [4]; at 11.0 µM 52% | [5]; at 1.2 µM 21% | [5]; at 3.7 µM 43% | [6]; [16] 38% | [7]; at 1.2 µM 0% | [7]; at 3.7 µM 11% | [7]; at 11.0 µM 14% | [8]; [16] 7% | [9]; at 1.2 µM -1% | [9]; at 3.7 µM -12% | [9]; [16] -28% | [9]; at 11.0 µM 0% | [10]; at 1.2 µM -18% | [10]; at 3.7 µM 5% | [11]; at 1.2 µM 10% | [11]; at 3.7 µM 6% | [11]; at 11.0 µM 39% | [12]; at 1.2 µM 40% | [13]; [16] 38%
